# Experimental data reported in PubChem BioAssay AID2551 (National Center for Advancing Translational Sciences (NCATS), 2010).
# The whole screen tested about 310,000 compounds, of which about 17,000 (5.5%) were called active. Not shown: some 11% with an inconclusive outcome. Calls come from the whole dose curve; as a rule, active = well fitted inhibition curve with a large enough effect; inconclusive = small, poorly fitted or top-dose-only effect, or effect the other way; inactive = no such curve, though single readings can be large or run the other way. Only a selection was taken, and actives are over-represented in it overall.
# Molecular target: Nuclear receptor ROR-gamma (Mus musculus) (UniProt P51450)
# Assay: qHTS for inhibitors of ROR gamma transcriptional activity; note: nearly all actives have a fitted effect of over 60% in size
# Settings: Drosophila S2 Gal4-RORgamma UAS-luciferase reporter, 20 h; series mostly up to 53.6 µM; activity change, negative = inhibition: at the top concentration
# Text: NIH Molecular Libraries Probe Production Network [MLPCN] NIH Chemical Genomics Center [NCGC] MLPCN Grant: R03 DA026211-01 Assay Provider: Dan Littman, New York University Assay Overview: The retinoic acid-related orphan receptor (ROR) gamma is a transcription factor that has a central role in the differentiation of Th17 cells, a subset of T helper cells that secrete the inflammatory cytokines IL-17, IL-17F, and IL-22. Th17 cells have been implicated in graft versus host disease, autoimmune disease and asthma. ROR gamma is induced in naive T helper cells in the presence of TGF-beta combined with IL-6, IL-21, or IL-23, and thereafter directs the expression of the Th17 lineage cytokines. To study the mechanism of action of ROR gamma, an insect cell-based assay was screened. This Drosophila Schneider cell line was stably transfected with two vectors: a gene expressing a fusion of the Gal4 DNA binding domain and ROR gamma transactivation domain under the control of the metallothionine promoter and a Photinus luciferase reporter regulated by the Gal4 binding site enhancer, UAS. […] Small molecule inhibitors of ROR gamma activity are detected by a decrease in luciferase reporter activity.
# Assay Protocol Summary: For screening, 600 cells in 4 uL/well were dispensed into white solid 1536-well plates (Grenier) using a solenoid-based dispenser. Following transfer of 23 nL compound or DMSO vehicle by a pin tool, the plates were incubated 1 hr at ambient temperature, and 1 uL/well copper sulfate (700 uM final concentration) was added. The plates were centrifuged 15 s at 1000 RPM and incubated 20 hr at ambient temperature. After addition of 1.5 uL Photinus luciferase detection reagent, the plates were incubated 10 min at ambient temperature and then read by an ViewLux (Perkin Elmer) to detect luminescence. Keywords: NIH Roadmap, MLPCN, MLI, MLSMR, qHTS, NCGC, qHTS, nuclear hormone receptor, retinoic acid-related orphan receptor, ROR gamma
# % is set by controls: 0 for no effect and ±100 for the full control effect; potency is the fitted concentration of half-maximal effect.
# Chain of Nuclear receptor ROR-gamma (Mus musculus) (P51450 whole entry, looked up): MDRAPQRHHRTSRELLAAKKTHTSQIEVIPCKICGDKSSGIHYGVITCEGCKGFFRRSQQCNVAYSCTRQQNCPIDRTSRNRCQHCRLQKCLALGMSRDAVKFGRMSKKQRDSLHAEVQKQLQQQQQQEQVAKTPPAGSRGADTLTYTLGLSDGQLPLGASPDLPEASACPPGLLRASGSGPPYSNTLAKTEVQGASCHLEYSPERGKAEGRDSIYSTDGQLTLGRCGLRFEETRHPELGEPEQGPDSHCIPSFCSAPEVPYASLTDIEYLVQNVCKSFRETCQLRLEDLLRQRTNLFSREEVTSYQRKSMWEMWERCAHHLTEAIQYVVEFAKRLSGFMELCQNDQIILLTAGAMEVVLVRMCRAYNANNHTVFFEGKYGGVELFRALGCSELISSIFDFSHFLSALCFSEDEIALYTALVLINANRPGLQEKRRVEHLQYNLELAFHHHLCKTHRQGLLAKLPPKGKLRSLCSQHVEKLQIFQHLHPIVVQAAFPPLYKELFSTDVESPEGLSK
SMILES,"activity change, negative = inhibition",Potency
O=C(N/N=C\c1cccc(Br)c1)c1ccccc1-n1cccc1,-2.2% (inactive),–
COc1ccccc1C(=O)NC(=S)Nc1ccccc1N1CCCCC1,–,3.98 µM (active)
O=C(Nc1nnc(C2COc3ccccc3O2)o1)c1ccc(F)cc1 (configuration not stated),–,0.562 µM (active)
Cc1ccccc1NC(=O)N1CCCC1C(=O)NCc1ccccc1 (configuration not stated),24.5% (inactive),–
O=C(CSc1ccc(-c2ccccn2)nn1)Nc1ccccc1,-23.3% (inactive),–
CCOc1cc(C)ccc1OCc1nnc(SCC(=O)Nc2cccc(C(=O)O)c2)n1-c1ccccc1,-3.43% (inactive),–
Cc1csc(NC(=S)Nc2cccc(Cl)c2)n1,–,0.708 µM (active)
CCOC(=O)N1CCC(N2Cc3cccc(C(=O)Nc4ccc(S(=O)(=O)N(CC)CC)cc4)c3C2=O)CC1,-9.07% (inactive),–
O=C(NCCCn1ccnc1)c1ccccc1F,-8.55% (inactive),–
O=C(N/N=C/c1ccc(O)cc1)/C(=C/c1ccc([N+](=O)[O-])cc1)NC(=O)c1ccccc1,4.46% (inactive),–
CCOC(=O)C1=C(C)NC(SC)=NC1c1ccccc1 (configuration not stated),26.3% (inactive),–
Fc1ccc(-c2ccc(CNCc3ccccn3)o2)cc1Cl,–,11.2 µM (active)
CS(=O)(=O)N1CCN=C1SCc1ccc(F)cc1,-15% (inactive),–
COCC(C)n1c(C)cc(C(=O)COc2ccc(C)nc2[N+](=O)[O-])c1C (configuration not stated),–,12.6 µM (active)
CCOc1ccccc1NS(=O)(=O)c1cc2c3c(c1)C(C)C(=O)N3CCC2 (configuration not stated),8.24% (inactive),–
OCCNc1nc2ccccc2[nH]1,-8.36% (inactive),–
Cc1noc(C)c1C(=O)OCC(=O)/C=C1\N(C)c2ccccc2C1(C)C,7.06% (inactive),–
C=CCNC(=S)NNC(=O)c1ccc(Br)o1,–,2 µM (active)
CC(CNC(=O)c1ccc(Br)o1)NC(=O)c1ccc(Br)o1 (configuration not stated),-15% (inactive),–
CC(C)CNC(=O)C(=O)NCc1ccccc1,-0.503% (inactive),–
Cc1ccc2cc(/C=N/Nc3ccc(C(=O)O)cc3)c(Cl)nc2c1,-43.4% (inactive),–
O=C(CS(=O)(=O)Cc1ccccc1)NCC1CCCO1 (configuration not stated),0.86% (inactive),–

SMILES,"activity change, negative = inhibition",Potency
COc1ccc(N2C(=O)C3C(C2=O)C(C(=O)c2ccccc2)N2CCCC32)cc1 (configuration not stated),–,11.2 µM (active)
S=C(NCCCc1ccccc1)Nc1ccc(Br)cc1,–,8.91 µM (active)
CCc1ccc(OCC(=O)N(Cc2ccccc2)C2CCS(=O)(=O)C2)cc1 (configuration not stated),10.7% (inactive),–
CCOc1ccccc1-c1nc(CN2CCC(C(=O)N3CCOCC3)CC2)c(C)o1,-0.916% (inactive),–
Cc1ccn2c(c1)nc(=O)c1cc(S(=O)(=O)N3CCC(C)CC3)ccc12,-1.5% (inactive),–
COc1ccc(NS(=O)(=O)c2cc(C(=O)Nc3ccccc3C(=O)O)ccc2C)cc1,25.4% (inactive),–
O=c1c(O)c(-c2ccc(O)cc2)oc2ccccc12,–,7.94 µM (active)
O=C(N/N=C/c1cccc([N+](=O)[O-])c1)c1ccncc1,13.7% (inactive),–
CCOC(=O)CCNC(=O)N1CCCC(C(=O)c2ccccc2SC)C1 (configuration not stated),25.3% (inactive),–
O=C(CSCc1ccccc1)Nc1ccccc1,9.06% (inactive),–
CC(NC(=O)c1ccco1)c1ccc2c(c1)OCO2 (configuration not stated),-5.06% (inactive),–
O=C(CCN1C(=O)[C@H]2CC=CC[C@H]2C1=O)NCc1nc(-c2ccccc2)no1,8.53% (inactive),–
COC(=O)c1ccc2c(=O)n(CCN3CCOCC3)c(SCC(=O)Nc3cccc(OC)c3)nc2c1,14.3% (inactive),–
COC(=O)Nc1ccc(S(=O)(=O)Nc2cc(OC)nc(OC)n2)cc1,6.6% (inactive),–
NC(=O)c1c(NC(=O)CSc2nc(N)cc(=O)[nH]2)sc2c1CCCC2,11.5% (inactive),–
CC(C)[C@H](NC(=O)N1CCn2c1nc1ccccc12)C(=O)NCCc1ccccc1,36.9% (inactive),–
N#CCC(=O)NC1CCC(CC2CCC(NC(=O)CC#N)CC2)CC1 (configuration not stated),21.4% (inactive),–
O=C(Nc1ccc(Br)cc1)c1cc(S(=O)(=O)Nc2ccccn2)ccc1Cl,-0.848% (inactive),–
COc1ccc(/C(C)=N/NC(=O)c2ccc3nc[nH]c3c2)cc1,1.35% (inactive),–
COc1ccc(CN2CCNC(=O)C2CC(=O)NCc2cn[nH]c2-c2ccccc2)c(F)c1 (configuration not stated),14.9% (inactive),–
COC(=O)C1=CN(c2ccc(F)c(F)c2)C=C(C(=O)OC)C1c1ccc([N+](=O)[O-])cc1,-7.43% (inactive),–
CCOc1ccc(S(=O)(=O)Nc2nc3cc(OC)ccc3s2)cc1,2.49% (inactive),–

SMILES,"activity change, negative = inhibition",Potency
O=C(C1CCCN(S(=O)(=O)c2ccc([N+](=O)[O-])cc2)C1)N1CCCCC1 (configuration not stated),17.1% (inactive),–
CCCc1[nH]nc2c1C(c1c(C)nn(-c3ccccc3)c1Cl)C(C#N)=C(N)O2 (configuration not stated),33.4% (inactive),–
O=C(c1ccc2nc(N3CCOCC3)sc2c1)N1CCN(c2ccc(Cl)cc2)CC1,28.8% (inactive),–
Cc1cccc(C(=O)Nc2ccc(C(=O)N/N=C/c3cccc(C)n3)cc2)c1,1.91% (inactive),–
Cc1nc(S(=O)(=O)c2ccc(Br)cc2)nc2c1CCC2,-1.07% (inactive),–
O=C(NC1CCN(Cc2ccccc2)CC1)c1ccccc1F,-14.8% (inactive),–
CSC(=S)N/N=C/c1c[nH]c2ccccc12,–,0.398 µM (active)
Cc1nc2ccc(C(=O)N/N=C/c3ccc(O)cc3)cc2[nH]1,1.66% (inactive),–
CCC(=O)Nc1nnc(S(=O)(=O)N(CC(C)C)c2ccccc2)s1,-21.1% (inactive),–
N=c1c2c(-c3ccccc3)c(-c3ccccc3)oc2ncn1Cc1ccco1,22.8% (inactive),–
CCOc1ccccc1Nc1ccc2nonc2c1[N+](=O)[O-],7.05% (inactive),–
CC(C)n1c(=S)[nH]c2cc(C(F)(F)F)ccc21,–,0.891 µM (active)
CCCCCOC(=O)NCCOC(=O)Nc1ccc(C(=O)OCC)cc1,30.1% (inactive),–
Cc1cccc(NC(=O)Nc2ccc(OCc3ccccc3)cc2)n1,13.7% (inactive),–
CCOC(=O)N1CCN(C(=O)C(=O)Nc2sc3c(c2C#N)CC(C)(C)OC3)CC1,9.29% (inactive),–
O=c1ccc(-c2ccc(S(=O)(=O)Nc3ccccc3)o2)n[nH]1,-24.5% (inactive),–
Cc1c(C=O)c2ccccc2n1CCOc1ccccc1,77.1% (inactive),–
O=C(c1cccc(Br)c1)N1CCN(C2=NS(=O)(=O)c3ccccc32)CC1,24.5% (inactive),–
CCOc1ccc(NC(=O)CC(Cc2ccc(Cl)cc2)C(=O)O)cc1 (configuration not stated),3.83% (inactive),–
C=C(Br)Cn1c(CCCC)nc2ccccc21,–,15.8 µM (active)
CN(C)CCNC(=O)c1[nH]nc2c1CCc1ccccc1-2,-0.392% (inactive),–
CC(C)CCN(C(=O)c1csnn1)C(C(=O)NC1CCCC1)c1ccccc1 (configuration not stated),-6.52% (inactive),–

SMILES,"activity change, negative = inhibition",Potency
COCCCNC(=S)N(Cc1ccccc1)Cc1ccc(F)cc1,–,15.8 µM (active)
Cc1cccc(-c2nc3ccc(C(=O)NCCN4CCN(C)CC4)cc3nc2-c2cccc(C)c2)c1,–,12.6 µM (active)
C/C(=N\NC(=O)Cc1ccc(Br)cc1)c1cccnc1,19.1% (inactive),–
O=C(CN1C(=O)COc2ccc(Cl)cc21)N1CCOCC1,-30.2% (inactive),–
O=C(Cc1ccccc1F)NC1CCSc2ccccc21 (configuration not stated),-33.8% (inactive),–
O=C(NCCCN1CCOCC1)c1cc(-c2ccc(Cl)cc2)on1,–,11.2 µM (active)
COc1ccccc1C(=O)N/C(=C/c1ccc2c(c1)OCO2)C(=O)Nc1cccc(C(=O)O)c1,5.47% (inactive),–
Cc1cc(CNC(=O)C2CCC(=O)N(CCc3ccc(Cl)cc3)C2)no1 (configuration not stated),0.942% (inactive),–
COCCCNC(=O)C1CC(=O)N(CCc2ccc(F)cc2)C1 (configuration not stated),-0.388% (inactive),–
O=C(CN1CCN(c2ccccn2)CC1)Nc1ccc(Br)cc1,6% (inactive),–
CC(=O)NN1C(=O)c2ccccc2NC1c1ccccc1 (configuration not stated),1.65% (inactive),–
NS(=O)(=O)c1ccc(CNC(=O)c2cccc(Oc3ccccc3)c2)cc1,-1.73% (inactive),–
Cc1cc(C(=O)N/N=C/c2cc([N+](=O)[O-])cc(C)c2O)n[nH]1,–,10 µM (active)
Cc1ccc2c(c1)N(CC(=O)N1CCC(C)CC1)C(=O)c1cccnc1O2,1.07% (inactive),–
C=CCOc1cccc(C2NC(=O)c3ccccc3O2)c1 (configuration not stated),6.76% (inactive),–
CCOC(=O)c1c(-c2ccc(C)cc2)csc1/N=C(\C)C1=C(O)c2ccccc2C1=O,1.71% (inactive),–
COc1ccc(-c2noc(CCCC(=O)NC3CCCC3)n2)cc1OC,-9.96% (inactive),–
CCCCNC(=O)C1(O)c2ccccc2NC(=O)N1c1ccc(Cl)cc1 (configuration not stated),0.468% (inactive),–
S=c1[nH]nc(/C=C/c2ccccc2)o1,–,12.6 µM (active)
Cc1cc(C(F)F)nn1CC(=O)NC1CCCCCC1,0.595% (inactive),–
O=C(CCC(=O)Nc1ccccc1)N/N=C/c1ccccc1F,23% (inactive),–
O=C(Cc1cccs1)N/N=C/c1ccc(OCc2ccccc2)cc1,43.6% (inactive),–

SMILES,"activity change, negative = inhibition",Potency
Cc1ccc(NC(=O)CSc2nn3c(=O)c(C)nnc3s2)cc1Cl,-10.1% (inactive),–
CCOC(=O)c1c(NC(=O)CCC(=O)NCc2ccco2)sc2c1CCCC2,-15.2% (inactive),–
COc1ccc(-c2nc3ccccc3c(=O)n2CCc2ccc(O)cc2)cc1,15.1% (inactive),–
C/C(=N/Nc1nc(-c2ccccc2)c(CC(=O)O)s1)c1ccccc1,–,11.2 µM (active)
CCn1c(SCC(=O)NCC2CCCO2)nc2cc(S(=O)(=O)N3CCCCC3)ccc21 (configuration not stated),29.2% (inactive),–
COCCNC(=O)c1ccc(Cn2c(SCC(=O)NCC3CCCO3)nc3ccc(Br)cc3c2=O)cc1 (configuration not stated),5.53% (inactive),–
COc1ccc(OC)c(S(=O)(=O)n2c([N+](=O)[O-])cnc2C)c1,-5.1% (inactive),–
CC(NC(=O)C(=O)Nc1nccs1)c1ccccc1 (configuration not stated),-16.6% (inactive),–
O=C(Nc1ccccc1)c1ccco1,-3.1% (inactive),–
O=C(c1ccc(S(=O)(=O)N2CCCC2)cc1)N1CCN(c2ccccc2F)CC1,5.53% (inactive),–
CCOc1cc(-c2noc(CCCC(=O)NC3CCCCC3)n2)ccc1OC,16.1% (inactive),–
Cn1c(=O)c2c(nc(NCCNC(=O)c3ccco3)n2Cc2ccccc2F)n(C)c1=O,16.6% (inactive),–
Cc1sc2ncn(CC(=O)NCCCC(=O)NCc3ccc(F)cc3)c(=O)c2c1C,3.51% (inactive),–
Cc1ccc(Nc2nc(N3CCOCC3)nc(N3CCOCC3)n2)cc1Cl,3.19% (inactive),–
COc1ccc(Cc2nnc(NC(=O)c3cc(OC)c(OC)c(OC)c3)s2)cc1OC,–,7.08 µM (active)
Cc1ccc(C(=O)NC(=S)Nc2ccc(N3CCOCC3)cc2)cc1,–,6.31 µM (active)
CSc1nc(C)cc(SC(C(C)=O)C(=O)Nc2ccccc2)n1 (configuration not stated),–,8.91 µM (active)
CC(=O)N1c2ccc(S(=O)(=O)N3CCCC(C(=O)Nc4cccc(Cl)c4)C3)cc2CC1C (configuration not stated),40.4% (inactive),–
Cc1ccc2[nH]c(C)c(CCNC(=O)NC3CCCCC3)c2c1,25.9% (inactive),–
